This is part of a sample that, as a whole, favours compounds with a hit. Of some 79,000 tested, about 15% had one in any assay. Cut-off read from the data, not from the text of the source: active = growth inhibition above about 70%; inactive = the rest.
How the values were obtained:
[1] = NCI Yeast Anticancer Drug Screen. Data for the rad50 strain (AID 155);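 note: 0% = growth of vehicle-only cultures of the same strain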; conditions: S. cerevisiae rad50 strain growth inhibition; at 50.0 µM; stronger effect = higher value
Summary of the method: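 A DNA repair-deficient yeast mutant serves as the test organism; compound-induced growth inhibition is calculated against vehicle-treated cells.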

[2] = NCI Yeast Anticancer Drug Screen. Data for the mec2-1 strain (AID 157); conditions: S. cerevisiae mec2-1 strain, at 50.0 µM, stronger effect = higher value
Summary of the method: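 Growth inhibition is read against vehicle-treated controls after compound exposure of the mec2-1 yeast strain, which is defective in DNA damage repair or cell cycle control.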

[3] = NCI Yeast Anticancer Drug Screen. Data for the sgs1 mgt1 strain (AID 161);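 note: 0% = growth of cultures given vehicle only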; conditions: S. cerevisiae sgs1 mgt1 strain, at 50.0 µM, stronger effect = higher value
Summary of the method: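 This yeast growth screen uses a strain with defined DNA-repair lesions; compound-treated growth is compared with vehicle-treated growth.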

[4] = NCI Yeast Anticancer Drug Screen. Data for the cln2 rad14 strain (AID 165);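 note: 0% = growth equal to vehicle treated cultures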; conditions: S. cerevisiae cln2 rad14 strain, at 50.0 µM, stronger effect = higher value
Summary of the method: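 Growth inhibition, relative to vehicle-treated controls, is the read-out. The test organism is a yeast strain with defined genetic alterations, cln2 rad14.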

[5] = NCI Yeast Anticancer Drug Screen. Data for the bub3 strain (AID 167); conditions: S. cerevisiae bub3 mutant strain, at 50.0 µM, stronger effect = higher value
Summary of the method: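 Inhibition values come from growth of compound-treated mutant yeast normalised to vehicle-treated controls.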

[6] = NCI Yeast Anticancer Drug Screen. Data for the mlh1 rad18 strain (AID 175); conditions: S. cerevisiae mlh1 rad18 strain growth inhibition; at 50.0 µM; stronger effect = higher value
Summary of the method: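 Cells of a genetically altered yeast strain, deficient in DNA damage repair, were treated with compound. Their growth was then compared with that of vehicle-treated cultures to give inhibition.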

Measured: growth inhibition

COc1ccc(N=Nc2c(C)c(C#N)c(=S)n(C3OC(CO)C(O)C(O)C3O)c2-c2ccccc2)cc1 (stereo not drawn)
inactive: [1] 0.55% | [2] 2.85% | [3] 20.1% | [4] 10.7% | [5] 11.8% | [6] 23.9%

C/C(=N/NC(N)=O)c1cn[nH]c1C
inactive: [1] -27.6% | [2] -14.8% | [3] 3.7% | [4] -66% | [5] 11.9% | [6] 11.8%

CN1NC(=O)SC(=O)c2ccccc2C1=O
inactive: [1] -16.4% | [2] 22% | [3] 0.1% | [4] -12.1% | [5] 0.15% | [6] 0.65%

Nc1ncnc2c1ncn2C1C=COC(CO)C1O (stereo not drawn)
inactive: [1] 4.95% | [2] 1.05% | [3] -6.5% | [4] 2.5% | [5] -28.5% | [6] 20.4%

Cc1ccc(S(=O)(=O)OCC(c2ccccc2)C(F)(F)F)cc1 (stereo not drawn)
inactive: [1] -3.25% | [2] -14.2% | [3] 12.4% | [4] -23.7% | [5] 18.6% | [6] -1%

CN1C(=O)c2ccccc2CC12c1ccccc1C(=O)N2C (stereo not drawn)
inactive: [1] 2.8% | [2] -13.6% | [3] 22.9% | [4] -0.55% | [5] 15.9% | [6] 4.45%

CC(=O)C1=CN(Cc2ccccc2)C(O)CC1C(N)=O (stereo not drawn)
inactive: [1] 7.55% | [2] -12.6% | [3] 4.7% | [4] 10.8% | [5] 16.1% | [6] 1.3%

CC1(C)C=C(S(=O)(=O)c2ccccc2)Oc2ccccc2O1
inactive: [1] 15.3% | [2] 8% | [3] 24.2% | [4] 9.2% | [5] 47.8% | [6] 31.9%

CC(C)(O)/C1=C/C=C/CCCCCCCCCC1
inactive: [1] 13.8% | [2] 14.9% | [3] 50.1% | [4] 5.75% | [5] 14.8% | [6] 16.9%

CC1=NC(=O)C(C)(c2ccccc2)N1CCc1ccccc1 (stereo not drawn)
inactive: [1] -0.05% | [2] 8.4% | [3] -8.75% | [4] -16.9% | [5] -10.6% | [6] -28.6%

Cc1ccc2c(-c3ccc4ccccc4c3)c3ccccc3cc2c1
inactive: [1] 7.7% | [2] -10.2% | [3] -2.8% | [4] -12.6% | [5] -2.35% | [6] -40.5%

Cc1cc(C(=O)O)c(C#N)c(=O)n1C
inactive: [1] -1.55% | [2] 5.3% | [3] -12.6% | [4] -13.6% | [5] -12% | [6] 8.55%

CCCC(CC)(CC)CO
inactive: [1] -21.6% | [2] -6.9% | [3] -16.4% | [4] 12.1% | [5] -10.4% | [6] -6.15%

C=C1C(=O)SC(=NCc2ccccc2)N1C
inactive: [1] 24.4% | [2] 16.4% | [3] 19.9% | [4] 19.9% | [5] 0% | [6] 25.8%

C=CCS(=O)(=O)c1ccc(Cl)cc1
inactive: [1] 1.95% | [2] 2.25% | [3] -20.5% | [4] -24.6% | [5] 0.95% | [6] -22.2%

CNc1ncnc2c1c(C(N)=S)cn2C1OC(CO)C(O)C1O (stereo not drawn)
inactive: [1] 0.1% | [2] -22.7% | [3] -13.7% | [4] 2.2% | [5] 0.95% | [6] 12.5%

COc1cc(C)c(OC)c(C/C=C(\C)CC2=C(CC(C)(C)O)C(=O)[C@]3(C)CCC[C@]3(C)C2)c1
inactive: [1] 33.6% | [2] 25.8% | [3] 13.7% | [4] 4.35% | [5] 16.5% | [6] 12.4%

CCOC(=O)C(c1ccccc1)c1ccccc1
inactive: [1] -11.4% | [2] -26.7% | [3] -17.6% | [4] -43.2% | [5] -12.8% | [6] -12.2%

O=C(O)C1Nc2ccccc2NC1=O (stereo not drawn)
inactive: [1] 3.55% | [2] -3.15% | [3] -5.5% | [4] -47% | [5] -4.35% | [6] 3.3%

CC(=O)Oc1c(/C=C/c2ccccc2)c(OC(C)=O)c2cc(Br)ccc2c1OC(C)=O
inactive: [1] 13.1% | [2] 28.2% | [3] 25.2% | [4] -27% | [5] -17.2% | [6] 29.6%

O=CNc1ccc(S(=O)(=O)c2ccc(NC=O)cc2)cc1
inactive: [1] 4.05% | [2] -35.7% | [3] 4.75% | [4] 26.6% | [5] 9.9% | [6] -18.1%

CC(=O)Nc1cccc2ccc([N+](=O)[O-])cc12
inactive: [1] 13.1% | [2] 0.9% | [3] -3.8% | [4] 16.4% | [5] -5.7% | [6] 7.85%

O=C1c2c(F)c(F)c(F)c(F)c2SC2=Nc3cccc4cccc(c34)N12
inactive: [1] -17.5% | [2] -3.8% | [3] -37.3% | [4] -14.5% | [5] -4.25% | [6] -37.8%

COC(=O)C1=NOC(COc2ccc([N+](=O)[O-])cc2)C1 (stereo not drawn)
inactive: [1] 9.4% | [2] -2.9% | [3] 20.4% | [4] -8.55% | [5] -1.65% | [6] 19.1%

CCOC(=O)C1(F)S(=O)(=O)OCCOS1(=O)=O
inactive: [1] -12.9% | [2] -9.95% | [3] -11.4% | [4] -18.4% | [5] 6.3% | [6] -9.8%

CN(C)Cc1cc(C(C)(C)C)ccc1-c1ccc(C(C)(C)C)cc1CN(C)C
inactive: [1] -42.4% | [2] -17.6% | [3] -39.5% | [4] 12.6% | [5] -31.2% | [6] -30.9%

CCCCN(CCCC)C(=O)C(O)C(=O)N(CCCC)CCCC
inactive: [1] -5.05% | [2] -13.8% | [3] -4.4% | [4] -9.6% | [5] -13.3% | [6] -3.8%

CCC(CO)(CO)[N+](=O)[O-]
inactive: [1] 10.2% | [2] -2% | [3] -20.5% | [4] 5% | [5] 16.8% | [6] 7.25%

OC1c2ccccc2CC12Cc1ccccc1C2 (stereo not drawn)
inactive: [1] 36.1% | [2] 38.5% | [3] 37.3% | [4] 23.5% | [5] 26.6% | [6] 13.8%

C=CCOC(=O)C1(O)c2ccccc2NC(=S)N1CC=C (stereo not drawn)
inactive: [1] 1.35% | [2] 7.4% | [3] 5.2% | [4] 6.9% | [5] 10.3% | [6] -0.8%

CC(C)=CCc1c(O)ccc2ccc(=O)oc12
inactive: [1] 21.6% | [2] 20.1% | [3] 10.2% | [4] 17.9% | [5] 7.3% | [6] 29.4%

O=C(O)C(C(=O)O)C(c1cccc([N+](=O)[O-])c1)C(c1ccccc1)[N+](=O)[O-] (stereo not drawn)
inactive: [1] 52.5% | [2] 18.2% | [3] 45.5% | [4] 12.2% | [5] 22.2% | [6] 37.7%

CC(=O)Nc1nnc(S(C)(=O)=O)s1
inactive: [1] -29.6% | [2] -29% | [3] -55.6% | [4] 7.25% | [5] -36.9% | [6] -33%

CCCCCCCCCCCC(=O)OCC
inactive: [1] 26.8% | [2] 22.4% | [3] 8.45% | [4] 25.2% | [5] 9.15% | [6] 8.7%

CCN(CC)CCC1CCNCC1
inactive: [1] 0.5% | [2] -25.2% | [3] -1.8% | [4] 15.8% | [5] -3.9% | [6] 5.75%

CSc1ncc(CO)c(Nc2ccc(F)cc2)n1
inactive: [1] -12.7% | [2] 8.7% | [3] -16.4% | [4] -20% | [5] -14.9% | [6] -23.4%

CC(C#N)(Nc1ccccc1)c1ccccc1 (stereo not drawn)
inactive: [1] 0.6% | [2] 6.75% | [3] 6.9% | [4] -32.6% | [5] -10.7% | [6] -6.4%

FCCN(CCF)Cc1ccc2c(c1)OCO2
inactive: [1] -4.8% | [2] -12.3% | [3] 2.05% | [4] -63.1% | [5] -3.1% | [6] -7.4%
